The record followed here is PubChem BioAssay.

Assay [1] can be described thus: growth inhibition of DIPG glioma cells, dose response, cell-based, SU-DIPG-XVII, MIPE5.0, CellTiter-Glo, qHTS (AID 1347060; cut-off not given, nearly all actives have AC50 up to about 26 µM;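 note: cells exposed to compound for 48 hours before viability readout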). Conditions: SU-DIPG-XVII viability, CellTiter-Glo ATP luminescence.
Assay [2] in a line: growth inhibition of DIPG glioma cells, dose response, cell-based, JHH-DIPG-1, MIPE4.0, CellTiter-Glo, qHTS (AID 1347062; cut-off not given, nearly all actives have AC50 up to about 27 µM;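 for AC50: cells exposed to compound for two days before readout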). Conditions: JHH-DIPG-1 viability, CellTiter-Glo ATP luminescence.
Assay [3] can be described thus: growth inhibition of DIPG glioma cells, dose response, cell-based, SU-DIPG-XIII, MIPE5.0, CellTiter-Glo, qHTS (AID 1347064; cut-off not given, nearly all actives have AC50 up to about 23 µM;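 note: cells exposed to compound for 48 hours before the viability read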). The conditions noted are these: SU-DIPG-XIII viability, CellTiter-Glo ATP luminescence.
Assay [4] in a line: viability loss in pontine glioma line – cell-based, SU-DIPG-XXV, MIPE5.0, CellTiter-Glo, qHTS, dose response (AID 1347065; cut-off not given, nearly all actives have AC50 up to about 26 µM;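 note: cells exposed to compound for 48 hours before ATP readout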). Conditions: CellTiter-Glo ATP luminescence.
Assay [5] can be described thus: SU-DIPG-VI glioma cell viability, MIPE4.0 library, CellTiter-Glo luminescence, qHTS (AID 1347066; cut-off not given, nearly all actives have AC50 up to about 30 µM;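 note: cells exposed to compound for 48 hours before readout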). Conditions: CellTiter-Glo ATP luminescence.
Assay [6] is described as follows: growth inhibition of DIPG glioma cells, dose response, cell-based, SU-DIPG-IV, MIPE4.0, CellTiter-Glo, qHTS (AID 1347063; cut-off not given, nearly all actives have AC50 up to about 30 µM;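 note: compound exposure lasted 48 hours before the viability readout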). Conditions: SU-DIPG-IV viability, CellTiter-Glo ATP luminescence.
A short description of assay [7]: JHH-DIPG-1 glioma cell viability, MIPE5.0 library, CellTiter-Glo luminescence, qHTS (AID 1347067; cut-off not given, nearly all actives have AC50 up to about 26 µM;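 note: cells exposed to compound for 48 hours before readout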). Conditions: JHH-DIPG-1 glioma viability, CellTiter-Glo ATP luminescence.
Assay [8] in a line: SU-DIPG-XXV glioma cell viability, MIPE5.0 library, qHTS (AID 1347068; cut-off not given, nearly all actives have IC50 up to about 30 µM;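 note: cells exposed to compound for 48 hours before viability readout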).
Assay [9] can be described thus: sensitizers of A549 cells to miR-34 induction, primary screen, imaging, A549 dox-inducible miR-34, nuclei and caspase counts (AID 1347080;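 active = compounds whose cell count with miR-34 switched on is under 0.7 times the count with it off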). Conditions: A549 miR-34 inducible, Hoechst nuclei count, 48 h.
Assay [10] is described as follows: survival rescue of mitochondrial mutant cells in low glucose, primary screen, MELAS cybrids, Rieske KO mouse fibroblasts, CellTiter-Glo (AID 1508586;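 active = mean z-score across replicates of 1.96 or higher in either the MELAS or the Rieske mutant cell line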;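 note: z relative to plate mean and SD of compound and empty wells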).
The nature of assay [11]: modifiers of HSF1 nuclear foci, imaging, Selleck Cancer Library (AID 1347162; in the data active = plate-normalised HSF1 focus index below about 0.46). The conditions noted are these: human cells, at 10 µM; SSMD: measured here: HSF1 foci SSMD mean; cell count: measured here: cell number; plate-normalised HSF1 focus index: stronger effect = lower value.
A short description of assay [12]: ovarian cancer cell viability with rucaparib, profiling panel, oncology-focused library, rucaparib conditional (AID 1508598). Conditions: patient-derived ovarian cancer cells, CellTiter-Glo viability, 144 h, stronger effect = lower value.
Setting [13] is: stronger effect = lower value, cell number ratio, induced over uninduced.
Setting [14] is: measured here: relative caspase fold change +Dox/-Dox.
The mark [15] stands for this setting: measured here: total cells with miR-34 induction, stronger effect = lower value.
Setting [16] is: measured here: total cells without miR-34 induction.
[17] abbreviates: MELAS cybrid survival, CellTiter-Glo 48 h, stronger effect = higher value.
Setting [18] is: Rieske KO mouse fibroblast survival, CellTiter-Glo 72 h.

Records with an inconclusive call do not appear. The source made the active and inactive calls.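 Rule for the calls, unless noted: active = normalized viability below 100% at a tested concentration; inactive = the rest.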

As for `CC/C(=C(/c1ccc(O)cc1)c1ccc(OCCNC)cc1)c1ccccc1`, the AC50 in assay [1] is 2.63 µM (active); in assay [2], 23.5 µM (active); in [3] it was 9.34 µM (active); in assay [4], 3.32 µM (active); in assay [5], 26.4 µM (active).

For `O=C(c1ccc(/C=C/c2n[nH]c3ccccc23)cc1)N1CCNCC1`, the AC50 in [1] is 5.9 µM (active); in [2] it was 23.5 µM (active); in assay [3], 8.33 µM (active); in [4], 4.68 µM (active).

`CNC(=O)Nc1ccc(-c2nc(N3CC4CCC(C3)O4)c3cnn(C4CCC5(CC4)OCCO5)c3n2)cc1`: the AC50 is 0.742 µM (active) in [1]; 1.87 µM (active) in assay [2]; 0.0264 µM (active) in assay [6]; 0.332 µM (active) in [4]; 1.48 µM (active) in assay [7]. The IC50 in assay [8] was 1.86 µM (active). The fold change in assay [9] (setting [13]) was 1.12 (inactive); in assay [9] (setting [14]), 0.588. In addition, the results for the cell count in assay [9] (setting [15]) and in assay [9] (setting [16]) were 3730 and 3320, respectively. Further, the results for the z-score in [10] (setting [17]) and in [10] (setting [18]) were 3.93 (active) and -1.7, respectively.

Regarding `C=CCn1c(=O)c2cnc(Nc3ccc(N4CCN(C)CC4)cc3)nc2n1-c1cccc(C(C)(C)O)n1`, the AC50 in assay [1] is 4.17 µM (active); in assay [2] it was 0.418 µM (active); in assay [6], 11.8 µM (active); in assay [4] it was 1.05 µM (active). Moreover, the fold change in assay [9] (setting [13]) was 1.27 (inactive); in [9] (setting [14]) it was 0.673. Further, the cell count is 1400 in assay [9] (setting [15]), 1100 in [9] (setting [16]) and 6680 in assay [11]. In assay [11], the SSMD was determined as 1.04. Besides, the plate-normalised HSF1 focus index in assay [11] is 1.07 (inactive). The z-score in assay [10] (setting [17]) was 0.245 (inactive); in [10] (setting [18]), 1.66. In addition, the viability was 126% (inactive) in assay [12] (at 0.000305 µM, OCI-C5x cells, with rucaparib 10 µM, 100% = cells with rucaparib alone); 107% (inactive) in [12] (at 0.000305 µM, OCI-C5x cells, without rucaparib); 88.3% (active) in assay [12] (at 0.000305 µM, OCI-P5x cells, with rucaparib 20 µM, 100% = cells with rucaparib alone); 91.1% (active) in [12] (at 0.000305 µM, OCI-P5x cells, without rucaparib); 122% (inactive) in [12] (at 0.00122 µM, OCI-C5x cells, with rucaparib 10 µM, 100% = cells with rucaparib alone); 109% (inactive) in [12] (at 0.00122 µM, OCI-C5x cells, without rucaparib). The viability in assay [12] (at 0.00122 µM, OCI-P5x cells, with rucaparib 20 µM, 100% = cells with rucaparib alone) is 102% (inactive); in assay [12] (at 0.00122 µM, OCI-P5x cells, without rucaparib) it was 98.1% (active); in [12] (at 0.00488 µM, OCI-C5x cells, with rucaparib 10 µM, 100% = cells with rucaparib alone) it was 121% (inactive); in assay [12] (at 0.00488 µM, OCI-C5x cells, without rucaparib), 107% (inactive); in [12] (at 0.00488 µM, OCI-P5x cells, with rucaparib 20 µM, 100% = cells with rucaparib alone) it was 102% (inactive); in assay [12] (at 0.00488 µM, OCI-P5x cells, without rucaparib) it was 98.9% (active). Also, the viability is 120% (inactive) in assay [12] (at 0.0195 µM, OCI-C5x cells, with rucaparib 10 µM, 100% = cells with rucaparib alone); 102% (inactive) in assay [12] (at 0.0195 µM, OCI-C5x cells, without rucaparib); 88.1% (active) in [12] (at 0.0195 µM, OCI-P5x cells, with rucaparib 20 µM, 100% = cells with rucaparib alone); 97.6% (active) in [12] (at 0.0195 µM, OCI-P5x cells, without rucaparib); 104% (inactive) in assay [12] (at 0.0781 µM, OCI-C5x cells, with rucaparib 10 µM, 100% = cells with rucaparib alone); 96.7% (active) in assay [12] (at 0.0781 µM, OCI-C5x cells, without rucaparib). The viability in [12] (at 0.0781 µM, OCI-P5x cells, with rucaparib 20 µM, 100% = cells with rucaparib alone) was 82.5% (active); in assay [12] (at 0.0781 µM, OCI-P5x cells, without rucaparib), 92.8% (active); in [12] (at 0.313 µM, OCI-C5x cells, with rucaparib 10 µM, 100% = cells with rucaparib alone), 69.6% (active); in assay [12] (at 0.313 µM, OCI-C5x cells, without rucaparib), 55.3% (active); in [12] (at 0.313 µM, OCI-P5x cells, with rucaparib 20 µM, 100% = cells with rucaparib alone), 65.5% (active); in assay [12] (at 0.313 µM, OCI-P5x cells, without rucaparib), 59.9% (active). Moreover, the viability in assay [12] (at 1.25 µM, OCI-C5x cells, with rucaparib 10 µM, 100% = cells with rucaparib alone) was 54.7% (active); in assay [12] (at 1.25 µM, OCI-C5x cells, without rucaparib), 40.2% (active); in assay [12] (at 1.25 µM, OCI-P5x cells, with rucaparib 20 µM, 100% = cells with rucaparib alone), 45.8% (active); in assay [12] (at 1.25 µM, OCI-P5x cells, without rucaparib) it was 23.7% (active); in assay [12] (at 5 µM, OCI-C5x cells, with rucaparib 10 µM, 100% = cells with rucaparib alone) it was 35.9% (active); in assay [12] (at 5 µM, OCI-C5x cells, without rucaparib) it was 25.1% (active). For the same compound, the viability in assay [12] (at 5 µM, OCI-P5x cells, with rucaparib 20 µM, 100% = cells with rucaparib alone) is 14.5% (active); in assay [12] (at 5 µM, OCI-P5x cells, without rucaparib), 7.98% (active).

Regarding `CCOC(CN1C(=O)[C@](CC(=O)Nc2ccc(C)cc2)(NC(=O)Nc2ccc(C)cc2)c2ccccc21)OCC`, the AC50 is 23.5 µM (active) in assay [1], 14.8 µM (active) in [6], 18.6 µM (active) in assay [4] and 20.9 µM (active) in assay [7]. For the same compound, the outcome in assay [2] was inactive. Moreover, the IC50 in assay [8] is 23.5 µM (active).
